# Rows were chosen to be rich in hits. Some 2.9% of all compounds tested hit in one or more screens of this group.
# TSHR antagonist: blocks TSH signaling through the human TSH receptor; P16473; TSHR-expressing cells, TSH-stimulated cAMP HTRF, 2 h; stronger effect = lower value; activity change, negative = inhibition, % at 11.5 µM; 330,000 compounds, 0.2% hits;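 active = activity change below a set negative limit, meaning inhibition stronger than a set level, cut at about -70% in these data; inconclusive = activity change between two set negative limits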
#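 Antagonism was scored as loss of TSH-driven cAMP in TSHR cells, stimulated with 4nM TSH (EC80) for 2 hours at 37 deg C and detected by homogeneous HTRF competition immunoassay.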
# DRD3 antagonist: antagonists of human D3 dopamine receptor. 360,000 compounds, 2.5% hits. max response, negative = inhibition, %. D3R cells, DiscoveRx beta-arrestin luminescence, antagonist mode; stronger effect = lower value. AID 652054; in the data active = max response below about -50%; inconclusive = no clear call, values can overlap the other calls
# Target sequence (P35462 whole entry, looked up): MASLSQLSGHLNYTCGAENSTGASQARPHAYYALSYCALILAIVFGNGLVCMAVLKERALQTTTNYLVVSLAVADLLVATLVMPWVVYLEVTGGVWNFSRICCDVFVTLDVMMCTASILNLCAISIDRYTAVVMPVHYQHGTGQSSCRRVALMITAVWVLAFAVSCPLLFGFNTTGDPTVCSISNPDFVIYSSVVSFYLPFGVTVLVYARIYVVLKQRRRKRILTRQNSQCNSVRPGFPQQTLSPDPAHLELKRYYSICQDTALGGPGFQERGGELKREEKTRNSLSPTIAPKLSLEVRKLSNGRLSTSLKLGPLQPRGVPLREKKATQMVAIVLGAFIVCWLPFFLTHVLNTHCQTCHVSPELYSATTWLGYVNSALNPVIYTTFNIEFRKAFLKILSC
#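 Cells plated overnight at 1500 cells/well, then exposed to library compounds with dopamine controls for 90 minutes at 37 degrees C. DiscoveRx reagent added for 30–60 minutes at room temperature; luminescence read, quantitative HTS format.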
# DRD3 agonist: agonists of human D3 dopamine receptor | AID 652048 | 410,000 compounds, 0.58% hits | D3R DiscoveRx beta-arrestin cells, luminescence, 90 min | max activation, % | P35462; in the data active = max activation above about 30%
#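 Agonist-mode cell screen: cells plated at 1500/well and incubated overnight at 37 °C, then exposed to library compounds for 90 min at 37 °C. Detection reagent was added for 30–60 min at room temperature, and luminescence was read.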
# B2AR arrestin: agonists driving beta-arrestin recruitment to human beta2-adrenergic receptor. P07550. beta-arrestin recruitment to beta2AR, cell-based reporter. Potency, µM (doses to about 46.1 µM), usual class: activators. 330,000 compounds, 0.02% hits. AID 492947; active = well fitted activation curve with a large enough effect; inconclusive = small, poorly fitted or top-dose-only effect; also: nearly all actives have a fitted effect of over 65% in size
# Numbers stand for hits; - = inactive; ? = inconclusive; . = no result given.
SMILES,TSHR antagonist,DRD3 antagonist,DRD3 agonist,B2AR arrestin
Cc1ccc(S(=O)c2snnc2C)cc1 (centres undefined),-,-,-,-
O=C(c1ccc(F)cc1)N1CCC(c2ccccc2)C1 (centres undefined),-,-65,-,-
COC(=O)CCS(=O)(=O)c1nc(-c2ccccc2)cc(C(F)(F)F)n1,-,-78.4,-,-
Cc1ccccc1-c1nc(CS(=O)(=O)CC(=O)Nc2cccc(C(F)(F)F)c2)c(C)o1,.,.,-,.
NS(=O)(=O)c1ccc(CCNC(=O)Cn2c(-c3cccs3)cc3ccccc32)cc1,.,.,-,.
O=C(CN1C2CCCC1CC(NC(=O)c1ccco1)C2)Nc1ccccc1 (centres undefined),-,-58,-,-
CCOc1ccc(N(CC(=O)Nc2ccc(C)c(C)c2)S(=O)(=O)c2c(C)noc2C)cc1,-,-66,-,-
CCC1=C2CC[C@H]3C(=O)N(CC)C(=O)[C@H]3[C@H]2[C@@]2(Cc3ccccc3)C(=NCCOC)OC(=O)N2C1=O,-,-,-,-
NC(=O)C1=C[C@H](c2ccc(C(F)(F)F)cc2)C[C@H](OCc2ccc(CO)cc2)O1,-,-,-,-
c1ccc(OCc2nn3c(-c4n[nH]c5c4CCC5)nnc3s2)cc1,-,-52.2,-,-
O=C(NNc1nc2ccc(Cl)cc2s1)c1cc(-c2cccs2)nc2ccccc12,-,-,42,-
O=C(Nc1ccc(Cl)cc1)Nc1nnc(-c2ccncc2)s1,-,-,49,-
c1ccc(CCC2Cc3ccccc3N2)cc1 (centres undefined),-,-,-,-
Cc1ccc(NC(=O)C2CCN(S(=O)(=O)c3ccc4[nH]c5c(c4c3)CCCCC5)CC2)cc1,.,.,-,.
O=C1C=CC(=O)N1CCCCCCCCCCN1C(=O)C=CC1=O,.,-100,-,.
CCN1CCN(c2nc(Nc3ccc(C)c(C)c3)nc(N)c2[N+](=O)[O-])CC1,-,-82.9,-,-
Oc1ccccc1-c1nc(NCc2ccco2)c2ccccc2n1,-,-,-,-
COC(=O)c1cc(C)nc2c1c(=O)nc(SCc1cccc(C(F)(F)F)c1)n2C1CC1,.,.,-,.
Cc1ccc(-c2c(C)n3c4c(=O)n(C)c(=O)n(C)c4nc3n2CCO)cc1,.,.,46,.
CCOC(=O)N1CCN(C(=O)c2ccc3c(c2)NC(=O)/C(=C\c2ccc(OC)c(OC)c2)S3)CC1,-133,-,-,-
COCCNC(=O)c1cc(-c2cccnc2)nc2ccc(Br)cc12,-,-,-,-
CCOc1c2ccc(C(=O)NCc3ccc4c(c3)OCO4)cc2nn1CC,-,-52.5,-,-
COc1ccc(C(C[N+](=O)[O-])C2(c3ccc(OC)c(OC)c3)C(=O)c3ccccc3C2=O)cc1 (centres undefined),-,-82.2,-,-
COc1ccccc1-c1nnc2sc(COc3ccc(Cl)cc3)nn12,-,-51.8,-,-
CCc1nnc2c(N3CCN(c4cccc(C)c4)C(C)C3)nc3ccccc3n12 (centres undefined),.,.,-,.
SMILES,TSHR antagonist,DRD3 antagonist,DRD3 agonist,B2AR arrestin
COc1ccccc1Cc1c(-c2cccc(Cl)c2)nc2ccc(Br)cn12,.,-83.0,-,.
CCOC(=O)c1c(NC(=O)CCCOc2ccccc2C)sc2c1CCC(C)C2 (centres undefined),.,.,-,.
CC1(C)Cc2ccccc2-c2nnc(-c3ccco3)n21,-,-51.9,-,-
COc1ccc(C)cc1NC(=O)CCS(=O)(=O)c1cc2c3c(c1)CCN3C(=O)CC2,.,.,-,.
O=S(=O)(CCNCCc1ccccc1)NC1CCCCC1,.,-84,-,.
O=C(CCCCCn1c(=O)c2sccc2n(Cc2ccc(Cl)cc2)c1=O)NCc1ccc2c(c1)OCO2,.,.,-,.
O=[N+]([O-])c1ccc(N/N=C/c2cccc(O)c2O)c(S(=O)(=O)N2CCOCC2)c1,-,-64,-,-
Oc1c(Br)cc(Br)cc1/C=N/N1CCN(Cc2ccccc2)CC1,-,-80,-,-
Cc1cccc(C(=O)NC(=S)Nc2ccc(S(=O)(=O)N(C)c3ccccc3)cc2)c1,-,-66,-,-
Cc1cc(C)c(OCCCNCc2ccccc2)c(Br)c1,-,-,-,-
CCC(C)NC(=O)c1ccccc1NC(=O)C(C)N(c1ccccc1)S(C)(=O)=O (centres undefined),-,-,-,-
CN(C)S(=O)(=O)c1ccc(N=Cc2c(C(F)(F)F)[nH][nH]c2=O)cc1,-,-,-,-
CCC(C)OC(=O)/C(C#N)=C\c1ccc(-c2cccc(C(F)(F)F)c2)o1 (centres undefined),.,.,-,.
CC1CCC2C(=O)N(c3ccc(NC4CCN(Cc5ccccc5)CC4)c([N+](=O)[O-])c3)C(=O)C2C1 (centres undefined),-,-50,-,-
CCc1c(-c2cccc(Cl)c2)ncn1Cc1cccc(-c2ccccc2)c1,.,-,-,.
CCc1c(C)nc2cc(-c3cc(OC)cc(OC)c3)nn2c1N1CCCC1,-,-,31,-
N#CC1(c2ccccc2)CCC(NCCc2ccccc2)CC1 (centres undefined),-,-54,-,-
Cc1cc(C)cc(N2CC(c3nnc(NC(=O)c4ccco4)s3)CC2=O)c1 (centres undefined),.,.,-,.
CC1(Oc2ccccc2)CCN(Cc2csc3ccccc23)C1 (centres undefined),.,-83.4,-,.
Cc1ccc(NC(=O)C(NS(=O)(=O)c2ccc3c(c2)CCC(=O)N3)c2ccccc2)cc1C (centres undefined),.,.,-,.
c1ccc2c(-c3c[nH]c4ccccc34)c3ccccc3nc2c1,-,-53,-,-
Cc1ccc(C(=O)c2cc([N+](=O)[O-])ccc2N2CCN(C)CC2)cc1,-,-,-,-
C(=C\c1ccccc1)/CN1CCN(C(c2ccccc2)c2nnnn2C2CCCC2)CC1 (centres undefined),.,?,-,.
O=C(Nc1ccccc1)c1cccc(S(=O)(=O)Nc2cccc(F)c2)c1,.,.,-,.
O=C(CSc1nnc(C2CC2)n1-c1ccccc1)NCCc1ccccc1,-,-60,-,-
SMILES,TSHR antagonist,DRD3 antagonist,DRD3 agonist,B2AR arrestin
CCCOc1ccc(C(=O)NNC(=S)NC(=O)c2ccccc2)cc1,-,-,-,-
O=[N+]([O-])c1ccc(N/N=C/c2cn(Cc3ccc(F)cc3)c3ccccc23)nc1,-,-54.2,-,-
CCOc1ccc(N2C(=O)CC(N3CCN(C4CCc5ccccc5C4)CC3)C2=O)cc1 (centres undefined),-,-,-,-
O=C(CSCc1cc(=O)c2cc(F)ccc2[nH]1)Nc1ccccc1Cl,.,.,-,.
CCN1CCN(CCCNC(=O)Cn2nc(C)n3c(cc4cc(C)ccc43)c2=O)CC1,.,.,-,.
Cc1nc(N2CCN(Cc3ccccc3)CC2)nc2c1C(=O)CC(c1ccco1)C2 (centres undefined),-,-52.8,-,-
COc1ccc(OC)c(C2C3CN(C(C)C)CC=C3C(C#N)=C(N)C2(C#N)C#N)c1 (centres undefined),-,-59,-,-
O=C(Nc1nc(-c2ccccc2)c(-c2ccccc2)o1)c1ccc(F)cc1,-,-100.1,-,-
COCCCNCCCOc1ccc(Cl)cc1C(C)(C)C,-,?,-,-
O=C(NCCN1CCN(c2ccccc2)CC1)c1ccc(NC(=O)C2CCCO2)cc1 (centres undefined),-,-,69.6,-
